A selection: hits, their analogues and other compounds. The true share with any hit is near 4.7%.
PABP polyA inh: blocks human PABP binding to poly(A) RNA; P11940; fluorescence polarization; inhibition, % at 35 µM; actives 1% (n = 290,000);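 note: calls also rest on retests at 20 µM and on dose response follow-up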
Target sequence (P11940 whole entry, looked up): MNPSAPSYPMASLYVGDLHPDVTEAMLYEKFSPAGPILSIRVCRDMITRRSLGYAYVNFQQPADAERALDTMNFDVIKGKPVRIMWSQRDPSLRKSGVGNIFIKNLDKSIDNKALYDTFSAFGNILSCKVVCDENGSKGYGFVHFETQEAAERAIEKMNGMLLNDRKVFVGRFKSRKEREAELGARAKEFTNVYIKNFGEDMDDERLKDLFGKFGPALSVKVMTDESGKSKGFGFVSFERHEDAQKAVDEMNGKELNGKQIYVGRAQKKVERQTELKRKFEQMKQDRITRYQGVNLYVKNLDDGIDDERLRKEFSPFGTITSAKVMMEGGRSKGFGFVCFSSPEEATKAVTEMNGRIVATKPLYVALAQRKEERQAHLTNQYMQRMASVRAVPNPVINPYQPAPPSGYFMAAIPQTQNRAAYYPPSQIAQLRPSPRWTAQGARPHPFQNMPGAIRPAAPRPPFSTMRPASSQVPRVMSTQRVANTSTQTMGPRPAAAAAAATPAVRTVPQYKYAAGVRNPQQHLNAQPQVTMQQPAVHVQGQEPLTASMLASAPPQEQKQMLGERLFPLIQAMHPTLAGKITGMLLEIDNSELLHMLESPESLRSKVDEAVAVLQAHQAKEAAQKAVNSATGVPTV
PABP1 MLLE inh: inhibitors of microRNA-mediated deadenylation, human PABP1 MLLE binding; inhibition, % at 20 µM; AID 588489; P11940; GST-MLLE / FITC-PAM2 fluorescence polarization; actives 0.36% (n = 360,000); in the data active = inhibition above about 35%, passing the limit was not always enough;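 note: plate controls were DMSO wells with GST-MLLE for no effect and wells lacking GST-MLLE protein for full effect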
ALR inh: human ALR oxidase inhibition via reduced H2O2 | actives 3.8% (n = 290,000) | purified ALR, DTT oxidation, H2O2 HRP-luminol luminescence | AID 485317 | inhibition, % (no concentration beside the values);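 active = mean replicate inhibition above about 79%, with every replicate also reaching it, limit read from the data; inconclusive = only one of the two criteria met; inactive = mean below limit and not every replicate reaching it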
eIF4H FP inh: inhibitors of RNA binding by human eIF4H; Q15056; eIF4H fluorescence polarization binding assay; inhibition, % at 35 µM; actives 0.94% (n = 290,000); AID 2012;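 note: calls also rest on retests at 20 µM and on dose response follow-up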
UBC9 SUMO inh: inhibitors of human SUMOylation (UBC9); HTRF SUMOylation assay, SAE1/SAE2 + UBC9, in vitro; AID 2006; inhibition, % at 35 µM; actives 0.36% (n = 290,000); in the data active = inhibition above about 50%, passing the limit was not always enough; inconclusive = no clear call, values can overlap the other calls
Efflux pump mplx: antifungal efflux pump inhibition, Nile Red retention | S. cerevisiae Candida pump triplex | actives 0.44% (n = 330,000) | AID 485275 | inhibition, % at 10 µM;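 active = plate passing quality check with inhibition over a set limit, or well fluorescence over plate mean plus 4 SD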;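 note: Nile Red retained in pooled yeast measured as flow cytometry median fluorescence; 0% = buffer negative control and 100% = Enniatin B positive control; higher means more Nile Red kept so more efflux inhibition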
Starred values were filed as active, the others as inactive; i = inactive; ? = inconclusive; . = no result shown; + = active, no number. Unless noted, the rule behind the calls is not given here.

SMILES	PABP polyA inh	PABP1 MLLE inh	ALR inh	eIF4H FP inh	UBC9 SUMO inh	Efflux pump mplx
Cn1cc(/C=C(\C#N)C(=O)Nc2ccccc2O)c2ccccc21	6	-17	.	4	-5	0
CN(CCC1CCCCO1)C(=O)CCc1nnc(C2CCCCC2)o1 (configuration not stated)	8	16	-15	-3	-10	0
CC(Sc1nc2ccccc2n1C)C(=O)Nc1ccc(N2CCOCC2)cc1 (configuration not stated)	-3	-21	95*	-11	8	0
O=C(Nc1ccc([N+](=O)[O-])cc1Cl)c1cc(Cl)ccc1O	.	-1	-5	.	.	0
CCOc1ccc(-c2csc3nc[nH]c(=O)c23)cc1	3	-1	1	-12	13	0
C=CCc1cccc(C=Nc2ccc(Br)cc2)c1O	-1	-10	-2	2	-2	0
O=C(O)c1ccc(NCc2cccc(Br)c2)cc1	118*	-1	-2	+	14	0
Cc1ccc(NC(=O)CSc2nnc(-c3cccs3)n2Cc2ccco2)cc1	1	-9	-1	-5	-23	0
CN(c1cccc(Cl)c1)S(=O)(=O)c1cccc(C(=O)Nc2nc3ccccc3[nH]2)c1	50	-3	71	14	-12	0
O=C(O)CN1C(=O)/C(=C\c2ccccc2OCc2ccc(F)cc2)SC1=S	37	13	12	18	2	0
COc1ccc(-c2cn[nH]c2N)cc1	-6	5	91*	-2	18	0
Cc1ccc([C@H]2C(C(=O)O)=CC[C@@H](c3ccc(C(C)C)cc3)N2S(=O)(=O)c2ccc(C)cc2)cc1	.	2	13	.	.	0
CCN1/C(=C/C=C/c2oc3ccc(-c4ccccc4)cc3[n+]2CC)Oc2ccc(-c3ccccc3)cc21	?	i	-10	?	33	+
COc1cc(NS(=O)(=O)c2ccc(NC(=S)Nc3ccccc3)cc2)nc(OC)n1	4	32	.	6	17	3
Cc1ccc(CNC(=O)Cn2cnc3c(NC(=O)OCc4ccccc4)ncnc32)o1	.	-9	3	.	.	0
Cc1ccccc1NC1=C/C(=N\S(=O)(=O)c2ccc(C(=O)O)cc2)c2ccccc2C1=O	6	6	.	5	88*	0
Nc1n[nH]c2cc(=O)n(-c3cccc(C(F)(F)F)c3)nc12	-4	17	93*	108	1	0
COc1ccc(Cl)cc1NC(=S)Nc1ccccc1F	-1	41*	-2	4	4	0
O=C(CCc1ccccc1)NNC(=S)NC(=O)c1ccc(Cl)cc1	-2	.	99*	6	-4	0
Nc1ccccc1OCCOCCOc1ccccc1N	-1	-1	98*	-8	16	0
Cc1ccc(CSCc2ccc(C(=O)NC3CC3)o2)cc1	.	7	-10	.	.	0
Cc1ccc2cc(C)c3nnc(SCC(=O)c4cccs4)n3c2c1C	6.4*	4	.	96*	4	0
Cc1ccc(C)c(NC(=O)CCNS(=O)(=O)c2ccc3[nH]c(=O)oc3c2)c1	28	-16	-11	73*	16	0
O=C(NC1CCCCC1)C(c1cccnc1)N(CCc1ccccc1)C(=O)Cc1cccs1 (configuration not stated)	0	9	-9	-6	23	0
CC(=O)NNc1cc(N2CCOCC2)nc(N2CCOCC2)n1	-5	20	-17	?	30	0
SMILES	PABP polyA inh	PABP1 MLLE inh	ALR inh	eIF4H FP inh	UBC9 SUMO inh	Efflux pump mplx
COCc1ccc(C(=O)N2CCCC(Nc3ccc(C(C)C)cc3)C2)o1 (configuration not stated)	5	4	93*	-7	-1	1
CN1CCc2cc3c(c4c2[C@H]1[C@H](O)c1ccccc1-4)OCO3	8	68*	-34	109	55	.
O=C(CNC1CCCCC1)NN=C(c1ccccc1)c1ccccc1	14	-17	-1	0	36	0
CC(=O)NCCNC(=O)c1ccc(CSc2nc3ccccc3s2)cc1	10	9	99*	3	6	0
C/C(=N\NC(=O)c1c(Cl)cnn1C)c1ccc(NC(=O)c2ccc(Br)o2)cc1	-11	1	-1	5	17	0
CCn1c(SCC(=O)Nc2ccc(N(C)C)cc2)nnc1-c1cccc(C)c1	4	-28	99*	-1	13	0
O=C(O)C1CCCCC1C(=O)Nc1nc(-c2ccc(Cl)s2)cs1 (configuration not stated)	+	26	53	76*	37	1
COc1ccc(NC(=O)/C(C#N)=C\c2ccc(-c3cc(C(=O)O)ccc3C)o2)cc1	67*	18	0	79*	4	0
CS(=O)(=O)Nc1ccc(C2=NN(S(=O)(=O)c3ccc(F)cc3)C(c3ccco3)C2)cc1 (configuration not stated)	106	-30	-4	+	2	1
CCCNC(=O)C1(C)CCCN(Cc2ccc(Oc3ccccc3)cc2)C1 (configuration not stated)	.	0	.	.	.	.
CN1CCN(C(=O)CNC(=O)C23CC4CC(CC(C4)C2)C3)CC1	.	6	-13	.	.	0
CCN(c1cccc(C)c1)S(=O)(=O)c1cc2c3c(c1)CCC(=O)N3CCC2	.	4	.	.	.	0
CN1CCc2[nH]c3ccc(C(=O)NN)cc3c2C1	2	-4	98*	-2	7	0
COCCOC(=O)C(C#N)c1nc2ccccc2nc1N1CCN(Cc2ccccc2)CC1 (configuration not stated)	52	13	-8	37	3	0
CC(=O)Nc1nc2n(n1)C(c1ccccc1)C=C(c1ccccc1)N2 (configuration not stated)	39	59*	21	18	26	0
CC(=O)/C(N=Nc1nc2c([nH]1)c(=O)n(C)c(=O)n2C)=C(\C)O	0	55*	1	18	-2	0
O=C(Nc1ccccc1)c1cc(C2COCCN2C(=O)C2CC2)on1 (configuration not stated)	.	7	.	.	.	.
COc1cccc(C(C)NC(=O)c2ccncc2)c1 (configuration not stated)	10	-18	-1	-1	3	0
C=CCn1c(NCc2cc(C)ccc2O)nc2ccccc21	0	0	98*	-10	12	0
COc1ccc(S(=O)(=O)Nc2c(C)cc(C)cc2C)c2cccnc12	0	-7	1	-4	3	0
COc1cc(/C=N/Nc2ccc(F)cc2F)cc(OC)c1O	0	21	99*	4	1	0
Oc1ccc(-c2cn3c(n2)SCC3)cc1O	8	31	99*	46	35	0
Cc1cccc(C)c1NC(=O)CN1C(=O)NC(C)(C2CC2)C1=O (configuration not stated)	.	-3	.	.	.	0
Cc1cccc(NC(=O)CSc2nnc3ccc(-c4cccnc4)nn23)c1	.	4	.	.	.	.
COc1cc(/C=N/NC(=O)c2cccc(NC(=O)c3ccccc3)c2)ccc1O	14	19	98*	-13	-1	0

Assay outcomes: PubChem BioAssay, several laboratories
